# Assay results reported in PubChem BioAssay (NCATS).
# Results filed as inconclusive are left out. Entries that show only a call come without a potency. The source made the active and inactive calls. Calls come from the whole dose curve; as a rule, active = well fitted inhibition curve with a large enough effect; inconclusive = small, poorly fitted or top-dose-only effect; inactive = flat fitted curve, though single readings scatter. *1 amine or outer side, *2 acyl side, *3 side chain or, on linkers, in order; H or OH if unused. Where a SMILES comes first, the peptide text is derived from it. [ ]: non-standard residue; d: D form. X4 = CC(C)=CCc1cc(C(O)C(N[*:1])C(=O)[*:2])ccc1O
# Assay: P-glycoprotein substrates identified in KB-8-5-11 adenocarcinoma cell line, qHTS therapeutic library screen (AID 1346987); note: nearly all actives have a fitted effect of over 65% in size; for activity change, negative = cytotoxicity: series mostly up to about 44 µM
# How it was run: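 Compounds are pinned in dose-response onto KB-8-5-11 cells (500 cells/well, colchicine-free medium) and left 72 h at 37 degree C. CellTiter-Glo luminescence then yields AC50 values.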
# Potency is the fitted concentration of half-maximal effect.
SMILES,Potency,"activity change, negative = cytotoxicity"
OC/C=C/C=C/[C@H]1Cc2cc(O)cc(O)c2O1,inactive,
CC1CCC2(OC1)OC1CC3C4CCC5C[C@@H](O[C@@H]6O[C@H](CO[C@@H]7OC[C@@H](O)[C@H](O)[C@H]7O)[C@H](O)[C@H](O)[C@H]6O)CC[C@]5(C)C4CC[C@]3(C)C1C2C (some centres not stated),inactive,
CC(C)=CCc1cc(C(O)C2NC(=O)CNC(=O)C(Cc3c[nH]c4ccccc34)NC(=O)C3CCCN3C(=O)CNC(=O)C(C(C)C)NC(=O)CNC2=O)ccc1O (configuration not stated) (cyclo(G[X4]GVGPW); configuration not given here),,-0.495% [at 9.29 µM] (inactive)
C[C@@]12CC[C@@H]3[C@@](CC[C@H]4[C@@]3(C)CCC[C@@]4(C)C(=O)O)(CC1=O)C2,inactive,
CC/C=C\CCO[C@@H]1O[C@H](CO)[C@@H](O)[C@H](O)[C@H]1O,inactive,
C=C1C[C@]23C[C@H]1CC[C@H]2[C@]1(C)CCC[C@@](C)(C(=O)O)[C@H]1[C@@H]3C(=O)O,inactive,
C[C@@]1(O)[C@H](O)[C@@H](CO)O[C@H]1n1ccc(N)nc1=O,inactive,
CC1C(=O)CC2C3CCC(C(=O)O)C12CC3(C)CO (configuration not stated),inactive,
COc1ccc(-c2cnc(-c3cccc4c3-c3ccccc3C4=O)o2)cc1,89.3 nM (active),
COc1cc(-c2ncn(/C=C\C(=O)OC(C)C)n2)cc(C(F)(F)F)c1,259 nM (active),
CC(c1ncncc1F)C(O)(Cn1cncn1)c1ccc(F)cc1F (configuration not stated),inactive,
COc1ccc(CCO[C@@H]2CCCC[C@H]2N2CC[C@@H](O)C2)cc1OC,inactive,
